According to PubChem BioAssay AID641 (Vanderbilt High Throughput Screening Facility, 2007):
Among all 58,000 compounds or so, about 3,400 (5.9%) were called active.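 The calls were made as follows: active = luminescence count or its row- and column-corrected plate score outside the 99.7% band of the plate's sample wells, on either side; inactive = the rest.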 Only a selection was taken, and actives are over-represented in it overall.

Biological target: D(1A) dopamine receptor (Homo sapiens) (UniProt P21728)
Experiment: D1 CRE-luciferase signal change, two-sided – cell-based, HEK293 D1, dopamine EC30, D1 allosteric modulator project, primary screen (AID 641)
Conditions: dopamine EC30 potentiation, at 10 µM, actives deviate in either direction

D(1A) dopamine receptor (Homo sapiens), sequence (P21728 whole entry, looked up): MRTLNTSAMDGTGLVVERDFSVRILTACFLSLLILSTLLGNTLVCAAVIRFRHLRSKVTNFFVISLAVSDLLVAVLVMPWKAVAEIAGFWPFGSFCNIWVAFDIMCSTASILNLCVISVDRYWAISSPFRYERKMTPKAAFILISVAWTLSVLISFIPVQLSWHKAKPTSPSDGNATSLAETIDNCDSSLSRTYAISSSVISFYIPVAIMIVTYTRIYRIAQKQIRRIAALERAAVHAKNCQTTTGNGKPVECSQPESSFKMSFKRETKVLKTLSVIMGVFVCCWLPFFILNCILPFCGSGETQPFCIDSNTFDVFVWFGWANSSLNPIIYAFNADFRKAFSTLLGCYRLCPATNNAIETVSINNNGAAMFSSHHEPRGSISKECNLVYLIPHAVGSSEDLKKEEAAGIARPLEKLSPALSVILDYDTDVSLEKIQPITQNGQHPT

B-score, active:
Cc1nc(-c2ccc(NC(=O)c3cccs3)cc2)cs1 -5.86, COc1cc(NC(=O)N2CCOCC2)cc(OC)c1 4.92, Cc1cc(C)c2c(n1)nn1c(-n3ccnc3)cc(C)nc21 5.98, COc1ccc(NC(=O)C2CCCN(S(=O)(=O)c3cccc4cccnc34)C2)cc1OC (stereo unspecified) 11.5, COc1ccc(-c2cc(C(F)(F)F)nc(S(C)(=O)=O)n2)cc1OC 6.58, COC(=O)c1ccccc1NC(=O)C1CCN(S(=O)(=O)c2cc(OC)ccc2OC)CC1 16.9, O=C(NCc1ccco1)c1cnn2c(C(F)(F)F)cc(-c3ccco3)nc12 4.37, Cn1c(-c2ccco2)nc2cc3ccccc3cc21 -4.84, N#CCSc1nc2ccccc2c(=O)n1-c1ccccc1 7.87, C#CCNc1nc(C(C)C)nc2c1nnn2Cc1ccccc1F 8.02, c1ccc(-c2nnc3n2NC(c2ccc4c(c2)OCO4)S3)cc1 (stereo unspecified) 7.49, N#Cc1nc(Cc2ccccc2)oc1NCCc1ccccc1 4.08, Cn1c(/C(C#N)=C2/CCCCCN2)nc2ccccc21 11.4, CCNc1nc(NCC)nc(N(C)n2cnnc2)n1 6.74, CCCc1nc(-c2ccccc2O)n(-c2ccccc2)n1 8.71, COc1ccc(N=Cc2c(O)[nH]c3ccccc23)cc1OC -2.18, CCN(Cc1nc2ccccc2c(=O)[nH]1)Cc1cc(=O)oc2cc(C)c(C)cc12 -2.91, Nc1ccc(S(=O)(=O)NC(=O)c2ccccc2)cc1 31.8, CCOc1ccc2[nH]c(=O)c(C(c3nnnn3CCOC)N3CCOCC3)cc2c1 (stereo unspecified) 10.2

B-score, inactive:
COc1ccc(CCNC(=O)C2CCN(c3nn4c(=O)cc(C)nc4s3)CC2)cc1OC -0.543, Cn1c(=O)[nH]c(=O)c2c1nc(N1CCCCCC1)n2CC(=O)c1ccccc1 0.0681, COc1ccc(S(=O)(=O)N2CCC(C(=O)N3CCOCC3)CC2)cc1OC 1.55, C=CCNc1nc(C)nc(OC)n1 0.422, COc1ccc(N(CC(=O)NC2CCCCCCC2)S(=O)(=O)c2c(C)nn(C)c2C)cc1 -0.289, CC1CCC(NC(=O)c2ccc(N3CCCC3=O)cc2)CC1 (stereo unspecified) -0.328, CCS(=O)(=O)NCCc1ccc(OC)c(OC)c1 0.864, Cc1ccc(S(=O)(=O)N(C)CC(=O)N2CCc3ccccc32)cc1 1.86, CCOc1ccccc1NC(=O)C1CCN(S(=O)(=O)c2c(C)nn(C)c2C)CC1 -0.536, CCOC(=O)c1ccc(N2C(=O)CC(N3CCC(C(=O)OCC)CC3)C2=O)cc1 (stereo unspecified) -0.257, CCNC(=O)CCc1nc(-c2ccc(C(C)(C)C)cc2)no1 -0.735, CCOC(=O)N1CCN(C(=O)c2cnc3n(c2=O)CCS3)CC1 0.461, O=C(C1CC1)N1CCN=C1SCc1ccc(Cl)cc1 0.0469, COC(=O)c1cnn2c(C(F)(F)F)cc(-c3ccco3)nc12 1.18, Cc1ccc2c(c1)NCC(C(=O)NC1CCC(C)CC1)O2 (stereo unspecified) 0.396, Cc1onc(-c2ccccc2)c1C(=O)N1CCOCC1 -1.43, CCOC(=O)C(C)Oc1cccc2c(=O)n(CC(=O)N3CCc4ccccc43)ccc12 (stereo unspecified) 0.245, O=C(NCc1ccco1)c1cccn2c(=O)c3cc(Br)ccc3nc12 -0.861, CCOc1ccc(NC(=O)Nc2cc(C)on2)cc1 -0.142, NS(=O)(=O)c1ccc(NS(=O)(=O)/C=C/c2ccccc2)cc1 0.545, CC(C[N+](C)(C)C)OC(N)=O (stereo unspecified) 0.394, CCc1nnc(NC(=O)C2CCCN2S(=O)(=O)c2ccccc2)s1 (stereo unspecified) -0.0231, COc1cc(-c2nc(-c3ccncc3)no2)cc(OC)c1OC 0.324, COc1ccc(C2CC(=O)C=C(NCC3CCCO3)C2)cc1 (stereo unspecified) 0.013, CCC1CCCCN1C(=O)Nc1cccc(NC(=O)N2CCCCC2CC)c1 (stereo unspecified) 0.11, O=C(Oc1ccccc1)c1ccc2nccnc2c1 0.299, O=C(CN1CCOCC1)Nc1cc(Cl)ccc1Cl -0.306, Cc1cc(C(F)(F)F)nn1CC(=O)N1CCCC1 0.971, CCOC(=O)C1CCCN(C(=O)c2cncc(Br)c2)C1 (stereo unspecified) 0.42, CCC1C(C#N)=C(SC)NC2=C1C(=O)CC(C)(C)C2 (stereo unspecified) -0.282, Cc1cc(C)c2nc(N3CCCC3)c(C#N)cc2c1 0.082, COC(=O)CSC1=C(C#N)C(c2ccccc2OC)C(C(=O)OC)C(=O)N1 (stereo unspecified) 0.897, O=C1CCCC2=C1C(c1cccs1)n1nc(SCc3ccccc3)nc1N2 (stereo unspecified) 0.252, Cc1cc(=O)cc(C)[nH]1 -0.271, CC(=O)Nc1ccc(S(=O)(=O)N2CCCC2C(=O)O)cc1 (stereo unspecified) -0.232, Cc1ccc(C)c(S(=O)(=O)n2cnc3ccccc32)c1 0.135, CCN(CC)CCN1C(=O)C(=O)/C(=C(/O)c2ccccc2)C1c1ccccc1F (stereo unspecified) 0.045, O=C(C1=C(O)C(=O)N(c2ncccn2)C1c1cccs1)c1ccco1 (stereo unspecified) -0.746, O=C(Cn1nc(Cc2cccnc2)c2ccccc2c1=O)NCC1COc2ccccc2O1 (stereo unspecified) 0.362, COc1ccccc1CNC(=O)C1CCCN(S(=O)(=O)c2cccc3cccnc23)C1 (stereo unspecified) -0.155, CCCCn1c(SCC(=O)NCC2CCCO2)nc2ccc(N3CCOCC3)cc2c1=O (stereo unspecified) 0.249, CCOC(=O)C1=C(C)NC(=O)N(C(C)=O)C1c1ccc(Cl)cc1 (stereo unspecified) -0.258, CCC(C)(C)n1nnnc1C(c1ccccc1OC)N1CCSCC1 (stereo unspecified) -0.522, Cc1nonc1NC(=O)c1ccccc1Br -0.0424, CCn1cc(C(=O)N2CCN(Cc3ccc4c(c3)OCO4)CC2)c2cc(OC)c(OC)cc2c1=O -1.2, Cc1ccc(S(=O)(=O)C2(S(=O)(=O)c3ccc(C)cc3)CCCC2)cc1 0.0184, CC1(C)CC(=O)c2cc(OCC(=O)NCC3CCCO3)ccc2O1 (stereo unspecified) -0.0202, COCC(C)N=CC1=C(O)CC(C)(C)CC1=O (stereo unspecified) 0.0482, C=CCn1c(N)c(S(=O)(=O)c2cccs2)c2nc3ccccc3nc21 -0.811, N#Cc1nc(COc2ccc(Cl)cc2)oc1N1CCCC1 2.09, COc1ccc(S(=O)(=O)N2CCCCC2)cc1Br -1.56, COc1cc2[nH]c(=S)n(Cc3ccc(C)o3)c(=O)c2cc1OC 2.05, CC(C)(C)NC(=O)C(c1ccncc1)N(C(=O)CNC(=O)c1ccco1)c1ccc2c(c1)OCO2 (stereo unspecified) 1.5, Cc1nc2ccccc2c2oc(C(=O)NCC3CCCO3)cc12 (stereo unspecified) 1.81, CCSC(C)CC1C/C(=N/O)c2c(C)noc2C1 (stereo unspecified) 3.09, CC(C)(C)c1nc(NCC2CCCO2)c2nnn(Cc3ccccc3)c2n1 (stereo unspecified) 0.157, CCOC(=O)c1cnc(-n2nc(C)cc2C)nc1Nc1cccc(C(C)=O)c1 0.96, CC1=CC(C)(C)N(C(=O)CSc2nccn2C)c2cc(C)ccc21 -0.925, N#CC1=C(N)OC2=C(C(=O)CCC2)C1C1CC=CCC1 (stereo unspecified) -0.19, COc1ccc(-c2nnn(CC(=O)N(CCO)C(C(=O)NC3CCCC3)c3ccc(F)cc3)n2)cc1 (stereo unspecified) -0.256, CN(Cc1ccccc1)c1nc2c(c(=O)[nH]c(=O)n2C)n1CCSc1nc2ccccc2[nH]1 1.93, Cc1occc1C(=O)N1CCCc2ccccc21 0.259, CCc1c(O)nc(SCC(=O)N2CCCCC2)n(-c2ccccc2C)c1=O 0.0102, COc1cccc2c(=O)n(CC(=O)N3CCCCCC3)ccc12 0.116, N#Cc1nc(COc2ccc(-c3ccccc3)cc2)oc1NCc1cccnc1 -1.5, CCOC(=O)N1CCN(Cc2nc3c(c(=O)n(C)c(=O)n3C)n2Cc2ccccc2)CC1 -0.0843, Oc1ccc(Cl)cc1/C=N/c1nc2ccccc2[nH]1 1.49, CCOC(=O)C1CCc2nc3ccccc3c(=O)n21 (stereo unspecified) -0.327, CCC(C)n1[nH]c(=O)cc1N (stereo unspecified) -0.0177, CC1CCCN(C(=O)c2ccc3c(c2)C(=O)N(CCC2=CCCCC2)C3=O)C1 (stereo unspecified) -0.192, CCC(=O)N1c2ccc(S(=O)(=O)CCC(=O)N3CCN(c4ccccc4)CC3)cc2CC1C (stereo unspecified) 0.966, CC1CCc2c(sc3c2C2=NS(=O)(=O)CCN2C=N3)C1 (stereo unspecified) 1.19, COC(=O)c1ccc(NC(=O)CSc2nnc(Cc3cccn3C)n2-c2ccc(F)cc2)cc1 -0.00937, CC(=O)Nc1cccc(NC(=O)c2c(-c3ccccc3)noc2C)c1 0.894, Cn1c(=NC(=O)C2CC2)sc2cc(F)cc(F)c21 1.19, Cc1nnc2sc(-c3ccco3)nn12 0.854, COc1ccc(CCNC(=O)CSc2nnc(-c3cccc(F)c3)o2)cc1OC 0.506
